Compound activity as filed in PubChem BioAssay.
Pol kappa inh: inhibitors of human DNA polymerase kappa | purified Pol kappa, fluorescent DNA synthesis assay, 10 min | AID 588579 | Q9UBT6 | 400,000 tested, 0.53% active | Potency, µM (series often up to 107 µM), without a hit: top-dose activity, negative = inhibition, actives largely listed as inhibitors; also: % is scaled to controls: 0 for no effect and ±100 for the full control effect
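Activity was followed as the change in fluorescence between reads at 0 and 10 min after starting the reaction with 50 nM substrate. Beforehand, 10 nM polymerase had been preincubated with compound for 15 min at room temperature.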
POLI inh: inhibitors of human DNA polymerase iota | Pol iota fluorescent replication assay, 10 min | 390,000 tested, 1% active | Potency, µM (titrated, usually from 115 µM), for the others: top-dose activity, negative = inhibition, usual class: inhibitors
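Pol iota at 10 nM preincubated 15 min with compounds at room temperature; reaction started with fluorescent substrate, 50 nM final. Fluorescence read kinetically at 0 and 10 min; buffer-only wells as negative control.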
WRN helicase inh: blocks human WRN helicase. Potency, µM (series often up to 114 µM), for inactives: top-dose activity change, negative = inhibition, actives largely listed as inhibitors. WRN helicase unwinding, fluorescent forked duplex, kinetic. Q14191. AID 651768. 360,000 tested, 0.46% active; also: % is scaled to controls: 0 for no effect and ±100 for the full control effect; nearly all actives have a fitted effect of over 55% in size
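WRN at 20 nM final preincubated with compound 15 min at room temperature; reaction started with 100 nM fluorophore/quencher forked duplex oligonucleotide and 2 mM ATP final. Unwinding followed kinetically by red fluorescence (ex 525, em 598 nm).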
POLH inh: DNA polymerase eta (human) inhibition; Q9Y253; AID 588591; Potency, µM (top dose mostly 114 µM), inactives show at the top dose activity change, negative = inhibition, hits mostly inhibitors; 390,000 tested, 1.2% active; recombinant Pol eta, fluorescent DNA replication assay; also: % is scaled to controls: 0 for no effect and ±100 for the full control effect
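Pol eta (10 nM) was preincubated with compounds for 15 min at room temperature, after which fluorescent replication substrate (50 nM final) was added to start the reaction. Fluorescence was read kinetically at 0 and 10 min.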
FEN1 inhibitor: blocks human flap endonuclease 1; P39748; Recombinant FEN1 flap cleavage, fluorescence, 15 min; Potency, µM (series often up to 114 µM), for the others: top-dose activity change, negative = inhibition, actives largely listed as inhibitors; 390,000 tested, 0.35% active; also: % is scaled to controls: 0 for no effect and ±100 for the full control effect; nearly all actives have a fitted effect of over 65% in size
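FEN1 at 10 nM preincubated with compounds 15 min at room temperature, then flap DNA substrate added at 50 nM final. Signal read at 0 and 15 min; concentration-response fitted with four-parameter Hill equation.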
POLB inh: blocks human DNA polymerase beta activity; 340,000 tested, 1.3% active; P06746; Pol beta primer extension/strand displacement, fluorescence kinetic; Potency, µM (highest dose often 114 µM), for the others: top-dose activity change, negative = inhibition, most hits filed as inhibitors; also: % is scaled to controls: 0 for no effect and ±100 for the full control effect
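Preincubation: enzyme (10 nM) with compound, 15 min, RT. Reaction: substrate added to 50 nM final. Reads: 0 and 10 min. Analysis: normalized, Hill fit.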
Numbers without * were called inactive; ? = inconclusive; nt = not tested or not shown; [ ] = another dose, or the depositor's remark. Shown are actives, neighbours in structure and some others; about 2.4% of the full set was active somewhere. Calls follow the shape of the dose curve; as a rule, active = well fitted curve in the direction sought with a large enough effect; inconclusive = small, poorly fitted or top-dose-only effect, or another doubt; inactive = no such curve, though single readings can be large; an effect the other way counts as inactive or inconclusive. Potency is read from the fitted curve at half-maximal effect.

SMILES | Pol kappa inh | POLI inh | WRN helicase inh | POLH inh | FEN1 inhibitor | POLB inh
Cc1c2c(=O)n(-c3nc4ccccc4s3)nc-2cc(O)n1Cc1ccccc1 | ? | 35µM* | -9%[11.6 µM] | 45µM* | ? | ?
CCOc1ccccc1-c1nc(-c2ccc(NC(=O)Cc3ccc(OC)cc3)cc2)no1 | -21% | ? | -28%[57.1 µM] | ? | 2% | 32µM*
C=CCNC(=O)Cc1ccc(S(=O)(=O)N2CCOCC2)s1 | -11% | 9% | -4% | -10% | -5% | nt
O=C(CCc1nnc2ccc(NCc3ccco3)nn12)Nc1ccccc1F | -23% | ? | -15% | ? | 12% | ?
Cc1cccc(C)c1NC(=O)Cc1cccs1 | -14% | ? | -32% | ? | 4% | 40µM*
CC(CNC(=O)c1csc2c1CCCCC2)c1ccccc1 (stereo not given) | 2% | -8% | nt | -11% | -6% | -26%
O=C(COC(=O)/C=C/c1ccco1)Nc1ncc(Cl)cc1Cl | ? | 35µM* | -18%[57.1 µM] | 40µM* | 8% | ?
COc1ccc(C2C(C(C)=O)=C(C)N=c3s/c(=C\c4ccco4)c(=O)n32)c(OC)c1 (stereo not given) | -32% | ? | -12% | 2% | -14% | 35µM*
COCc1cc(=O)[nH]c(Nc2nc(C)c3ccccc3n2)n1 | -2% | 13% | -9%[57.1 µM] | 24% | 50µM* | 51%
CCc1c(-c2cccc(OC)c2)ncn1Cc1cccc(-c2ccccc2)c1 | nt | nt | -2% | nt | nt | nt
Cc1ccc(/C=[N+](\[O-])c2ccc(N(C)C)cc2)c2nsnc12 | -16% | 50µM* | -5%[11.6 µM] | -1% | ? | ?
Cc1cc(O)c(C(C)C)cc1N=Cc1ccccc1O | -12% | 20µM* | 1% | -7% | ? | 24%
COc1ccc(/C=N/NC(=O)c2nnn(-c3nonc3N)c2-c2cccc(OC)c2)cc1 | -1% | 5% | -5% | -25% | -13% | 11%
COc1ccc(/C=C/C(=O)Nc2ccc3nc4c(c(Nc5ccccc5OC)c3c2)CCCC4)cc1 | -43% | ? | nt | 7% | 10% | 12%
COc1ccc(NC(=O)CCn2c(=S)[nH]c3ccccc3c2=O)cc1Cl | nt | nt | -7% | 35µM* | nt | nt
CCc1ccc(NS(=O)(=O)c2ccc3[nH]cc(C(=O)N4CCc5ccccc54)c(=O)c3c2)cc1 | ? | -65% | -19% | ? | -18% | 18µM*
Cc1ccccc1NC(=O)/C(C#N)=C\c1cccnc1 | 0% | 18% | 1% | 6% | -12% | 0%
O=C(Nc1nccs1)c1ccc(S(=O)(=O)N2CCOCC2)cc1 | -1% | 39% | 4% | -4% | 79µM* | 11%
CCCCCCCCCC[n+]1ccc(/C=C/c2c[nH]c3ccccc23)cc1 | -7% | 4% | nt | nt | 89µM* | nt
O=S(=O)(Nc1nc2n(n1)C(c1ccc(F)cc1)C=C(c1ccccc1)N2)c1ccc(Cl)cc1 (stereo not given) | -11% | 22% | nt | ? | -7% | -16%
CC(C)CN(C(=O)C1CC1)c1c(N)n(Cc2ccccc2)c(=O)[nH]c1=O | -7% | 34% | 5% | -11% | 1% | nt
O=c1[nH]c2cc3c(cc2cc1CN(Cc1ccccc1)Cc1nnnn1Cc1ccco1)OCCO3 | ? | 18µM* | ? | ? | -19% | 32µM*
O=S(=O)(Cc1cc(NCc2ccccc2)nc(-c2ccncc2)n1)c1ccccc1 | -2% | 89% | 3% | -9% | 7% | 79µM*
COc1ccc(/C=N/Nc2ncc(-c3ccccc3)cn2)c(OC)c1 | -9% | 25µM* | -8%[11.6 µM] | -27% | -8% | ?
COC(=O)c1ccccc1NC(=O)c1ccc2c(c1)C(=O)N(Cc1ccco1)C2=O | -7% | 15% | 2% | -17% | -13% | nt
SMILES | Pol kappa inh | POLI inh | WRN helicase inh | POLH inh | FEN1 inhibitor | POLB inh
CCCCOc1ccc(C2OC34CCCCC3C(C#N)(C#N)C2(C#N)C(=N)O4)cc1 (stereo not given) | -34% | 16µM* | ? | ? | ? | 1%
COc1ccc(-c2nnc(SCC(=O)Nc3cc(OC)ccc3OC)nc2-c2ccc(OC)cc2)cc1 | -5%[60.1 µM] | -15% | nt | -16% | -14% | 44%
Cc1oc2c(c(C)cc3oc(=O)c(CC(=O)NCCc4ccccc4)c(C)c32)c1C | -4% | -6% | nt | -11% | 18% | 13%
COc1ccc(NC(=O)NNC(=O)COc2ccc3ccccc3c2)cc1OC | -13% | 2% | 7% | 5% | -6% | 2%
CC(C)C(=O)N1c2ncnn2C2(CCCCC2)[C@@H]2CCCC[C@@H]21 | -6% | 3% | nt | -19% | 17% | 9%
CCCOc1ccc(/C=C2\SC(N)=NC2=O)cc1OC | 3% | ? | -7% | -18% | 12% | 56µM*
COc1ccc(CCc2c[nH]c(=O)c3cncnc23)cc1OC | -9% | -30% | nt | nt | -16% | nt
COc1ccc(C(=O)COC(=O)CCN2C(=O)C3CC=CCC3C2=O)c(OC)c1 (stereo not given) | -12% | 40µM* | 4%[11.6 µM] | ? | 23% | nt
COc1ccccc1N(CC(=O)Nc1ccc2c(c1)OCO2)S(=O)(=O)c1ccc(C)cc1 | -11% | 7% | nt | -13% | 6% | 5%
Cn1cccc1C(=O)N1CCC2(CC1)CCN(c1ccncc1)CC2 | 1%[60.1 µM] | nt | nt | nt | nt | nt
Nc1ccc(N2CCOCC2)c2nonc12 | -1% | ? | -21% | 79µM* | ? | ?
Cc1ccc(S(=O)(=O)c2cn(CC(=O)Nc3ccc(F)cc3)c3cc4c(cc3c2=O)OCO4)cc1 | -17% | 29% | nt | -9% | 8% | ?
CCc1ccc(NC(=O)CSc2nc(NS(=O)(=O)c3ccccc3)cc(=O)[nH]2)cc1 | -7% | 29% | -6% | -21% | 6% | 20µM*
CCOC(=O)COc1cc(C)c(Cl)cc1C(=O)c1ccn2nc(-c3ccc(OC)cc3)cc2n1 | -3% | 20% | nt | -14% | -10% | 14%
O=C(c1ccco1)N1CCC2(CC1)CN(c1ccccc1)C2 | -10%[60.1 µM] | nt | nt | nt | nt | nt
COc1cc(C(=O)OCc2cc(=O)n3nc(C4CCCCC4)sc3n2)cc(OC)c1OC | 0% | -5% | nt | -4% | 12% | -15%
COc1ccc(-n2c(=O)c3c4c(sc3n(CC(=O)Nc3cc(C)[nH]n3)c2=O)CCC4)c(OC)c1 | 0% | 79µM* | -3% | -2% | -1% | -5%
CN(Cc1ccco1)c1ccnc(-c2cccnc2)n1 | 25µM* | nt | nt | nt | nt | nt
COc1ccc(-c2nc(-c3ccccc3)c(-c3cccs3)[nH]2)cc1OC | -11% | -3% | -7%[57.1 µM] | -17% | ? | -1%
Cc1ccc(CSCC(=O)N/N=C/c2ccc(OCC(=O)Nc3ccc(C)cc3)cc2)cc1 | -27% | ? | ? | ? | -18% | 10µM*
COc1ccc(-n2c(=O)c3c4c(sc3n(Cc3ccc(F)cc3)c2=O)CCCC4)c(OC)c1 | 2% | 20% | nt | -16% | 8% | 20%
COc1ccc(/C=C2\SC(=S)N(c3cccnc3)C2=O)cc1 | -8% | 21% | -2% | -20% | 20% | -7%
Nc1nc(NCCO)nc(NCC2CCCO2)c1[N+](=O)[O-] (stereo not given) | -20% | 15% | -30%[57.1 µM] | -4% | -3% | 22µM*
Cc1nonc1C(=O)N/N=C/c1ccc(O)c(O)c1 | -7% | -11% | 4% | -20% | 2% | -16%
O=C(NNS(=O)(=O)c1cccc(Cl)c1)c1cc(-c2ccc(F)cc2)nc2ccccc12 | -17% | ? | -15% | ? | -5% | 50µM*
